Measurements from PubChem BioAssay AID624263 (National Center for Advancing Translational Sciences (NCATS), 2012).
Hit rate of the full screen: of about 410,000 compounds, about 820 (0.2%) were called active. Roughly 2% stayed inconclusive and do not appear here. For the sample, actives were picked, then their nearest neighbours and some compounds at random. Unmarked numbers belong to inactive results. Calls come from the whole dose curve; as a rule, active = well fitted activation curve with a large enough effect; inconclusive = small, poorly fitted or top-dose-only effect; inactive = flat fitted curve, though single readings scatter; cell line not stated here.

Test: A Quantitative High throughput Screen to Identify Chemical Modulators of PINK1 Expression; note: nearly all actives have a fitted effect of over 65% in size; for activation (PINK1 increase): % of control where 0% means no effect
Settings: PINK1 immunofluorescence, high-content cytometry, 24 h; series mostly up to 76.6 µM; activation (PINK1 increase): at the top concentration
Excerpt: The overall goal of this project is to develop new tools for understanding and treating the mitochondrial basis for neurodegenerative disease such as Parkinson's disease (PD). The PINK1 campaign was developed from recent data pointing towards mitochondrial dysfunction as a major contributor to dopaminergic neuron loss. The discovery of PINK1/Parkin mediated mitophagy has highlighted the potential for mitochondrial quality control as a novel target for therapeutic intervention. […] A second aim of this project is the development of chemical probes to study the mechanics of mitochondrial quality control. As the PINK1/Parkin mitophagy pathway is a relative recent discovery, no specific chemical probes are available that modulate the process. Presently, only crude tools that cause nonspecific mitochondrial damage are available. To advance the understanding of mitophagy, specific, well characterized chemicals that target various steps of mitophagy regulation need to be developed. New chemical probes may have the ability to dynamically manipulate mitophagy in model organisms such as rodents and zebrafish, advancing our understanding of the process in development and disease. This HTS campaign seeks to discover an activator of PINK1 expression by modulation at the level of post-translational processing.
The PINK1 assay determines the amount and localization of PINK1 protein in a cell using a combination of immunofluorescence and cell staining. The goal of the assay is to determine small molecules that can increase the expression of Pink1 on or inside the cell's mitochondria (ideally without mitochondrial depolarization) using a stable cell line. Since PINK1 protein is rapidly degraded in un-perturbed cells, compounds that induce the enhancement of PINK1 protein expression are identified by determining PINK1 immunofluorescence in conjunction with a mitochondrial, cell, and nuclear marker post fixation. To facilitate rapid high content screening, the primary assay is run in a decision-based HTS mode where compound titration data collected by laser-scanning microplate cytometers is processed and only promising compound series are passed off for high content drill down.
1 Add cells to black, clear-bottom, low-base 1536-well plates 6 uL (250 cells/well)
2 Incubate in TC incubator (12 hours)
3 Pin compounds or DMSO controls 23 nL (5 concentrations per compound set)
4 Dispense CCCP to control columns
5 Incubate in TC incubator 24 hours
6 Aspirate media and fix cells (5 uL of fixative containing nuclear dye)
7 Incubate 15 minutes at RT
8 Wash in PBSTween (12 uL/well)
9 Wash in PBSTriton (12 uL/well)
10 Aspirate wash and add Blocking buffer (4 uL/well)
12 Aspirate block and add primary antibodies 3.5 (uL/well)
13 Incubate 12 hours at 10 degrees C
14 Wash in PBSTween-20 two times (12 uL/well)
15 Aspirate wash and add secondary antibodies (12 uL/well)
17 Wash in PBSTween (12 uL/well)
18 Wash in PBSTween with cell stain (12 uL/well)
19 Read plates on Acumen EX3 and determine Wells2Cells coordinates
Potency is the fitted concentration of half-maximal effect.

Row | SMILES | activation (PINK1 increase) [%] | Potency
1 | O=C(c1cn(CC2CCCN(Cc3cc4ccccc4s3)C2)nn1)N1CCCC1 (configuration not stated) | -0.201 | –
2 | C[C@@H]1CN(Cc2ccc3c(c2)CN(Cc2ccc(Oc4ncccn4)cc2)CCO3)C[C@H](C)O1 | 0.0196 | –
3 | CS(=O)(=O)c1ccccc1C(=O)Nc1ccc2sccc2c1 | 1.33 | –
4 | O=C(NCC1Cc2cc(F)cc(-c3cnccn3)c2O1)C1COc2ccccc2O1 (configuration not stated) | 0.603 | –
5 | OC(CBr)C[n+]1cccc2cc(Br)ccc21 (configuration not stated) | -0.654 | –
6 | c1ccc(CN2CCN(Cc3ccc4c(c3)CN(Cc3c[nH]c5ccccc35)CCO4)CC2)nc1 | -1.03 | –
7 | CCC1CN(CCNC(=O)c2ccsc2)Cc2cc(OC)ccc2O1 (configuration not stated) | -0.839 | –
8 | CN(C)c1ccc(/C=C2\C=Cc3ccccc32)cc1Br | 2.66 | –
9 | Cn1cccc1C(=O)N1CCC2(CC1)CN(c1cccc(-c3ccccc3)c1)C2 | 0.654 | –
10 | COc1ccc(CCNc2ncnc3sc(C(=O)N4CCCC4)c(C)c23)cc1OC | -0.358 | –
11 | O=[N+]([O-])c1ccc(O)c(/C=N/Nc2ccccc2[N+](=O)[O-])c1 | – | 20 µM (active)
12 | O=c1c2ccccc2nc2n1C1(CCCCC1)Cc1ccccc1-2 | – | 4.47 µM (active)
13 | CCC1(C2CCN(Cc3cccnc3)CC2)NC(=O)N(CC2COc3ccccc3O2)C1=O (configuration not stated) | -0.0745 | –
14 | O=C(Nc1ncc([N+](=O)[O-])s1)C1COc2ccccc2O1 (configuration not stated) | – | 44.7 µM (active)
15 | O=[N+]([O-])c1ccccc1N/N=C1\CCc2ccccc21 | 1.04 | –
16 | C=C1C=C(C)n2ncc(C(=O)Nc3ccccc3O)c2N1 | 1.83 | –
17 | Cc1cccc2c3c(ccc12)C1=C(C(=O)C3=O)C(C)CO1 (configuration not stated) | 8.81 | –
18 | O=C(c1cc(C(F)(F)F)cc(C(F)(F)F)c1)N1CCC[C@@]2(CCN(c3ccccn3)C2)C1 | 1.27 | –
19 | COC(=O)c1ccccc1-c1cc(C)cc2c1OC(CNC(=O)C1CCOC1)C2 (configuration not stated) | -0.262 | –
20 | Cc1nc2cnc(N3CCNCC3)nc2n(Cc2ccc(F)cc2)c1=O | -0.606 | –
21 | C(=Nc1ccc(/C=C/c2ccnc3ccccc23)cc1)c1cc2c3c(c1)CCCN3CCC2 | -0.851 | –

Row | SMILES | activation (PINK1 increase) [%] | Potency
22 | O=C(NCCCNc1ccc([N+](=O)[O-])cc1Cl)c1ccccc1F | -0.842 | –
23 | COc1cc(-c2cccnc2)cc2c1OCCN(C(=O)Cc1csc(C)n1)C2 | 0.58 | –
24 | COc1c2c(cc3occ(-c4ccc5c(c4)OCO5)c(=O)c13)OC(C)(C)C=C2 | 1.47 | –
25 | COc1ccccc1C1CN(Cc2ccccc2O)Cc2ccccc2O1 (configuration not stated) | 0.0982 | –
26 | O=C(CNS(=O)(=O)c1cccc(C(F)(F)F)c1)Nc1ccccc1F | – | 10 µM (active)
27 | CC(C)N1C[C@@H](NCc2ccccc2O)C[C@H]1C(=O)N1CCN(c2cccc(C(F)(F)F)c2)CC1 | -0.16 | –
28 | COC(=O)C1CCCCN1Cc1ccc2c(c1)CN(Cc1cc(OC)c3c(c1)OCO3)CCO2 (configuration not stated) | 0.531 | –
29 | COc1ccc(Oc2ncc3nc(-c4ccc(F)cc4)c(=O)n(C)c3n2)cc1 | -0.15 | –
30 | Cc1cc(C)cc(CN2CCc3nnc(C(NS(C)(=O)=O)C(C)C)n3CC2)c1 (configuration not stated) | -0.82 | –
31 | COc1ccc2c(c1)CCc1cnc(-n3ncc(C(=O)NCc4cccnc4)c3C3CC3)nc1-2 | 0.559 | –
32 | Cc1cc(-c2ccnc(-n3ncc(C(=O)NC(C)(C)CO)c3C3CC3)n2)c(C)s1 | 0.0821 | –
33 | COc1ccccc1CNc1ncncc1-c1cccnc1 | -0.566 | –
34 | CCN(CC)c1ccc(/C=C/c2c(C)cnc3ccc(C)cc23)cc1 | 3.71 | –
35 | COc1ccc2c(c1)CCc1cnc(-n3ncc(C(=O)NCCN4CCOCC4)c3C)nc1-2 | 1.37 | –
36 | CN1CCCCCC1C(=O)NCCN1Cc2ccccc2OC(c2ccsc2)C1 (configuration not stated) | -0.383 | –
37 | Cc1ccc(C)c(NC(=S)NNC(=S)Nc2ccc(C(C)C)cc2)c1 | – | 14.1 µM (active)
38 | Oc1c(Br)cccc1/C=N/Nc1c(F)c(F)c(F)c(F)c1F | – | 39.8 µM (active)
39 | Cc1cnc(C(=O)N2CCOc3ccc(CN4CCCC(C(=O)c5cccnc5)C4)cc3C2)[nH]1 (configuration not stated) | -0.535 | –
40 | COC(=O)c1sc(NC(=O)c2csc3c2CCCC3)nc1C | – | 10 µM (active)
41 | CC(=O)c1ccc(F)c(-c2cc(C)cc3c2OC(CNC(=O)Cc2c[nH]c4ccccc24)C3)c1 (configuration not stated) | -0.04 | –
42 | Cc1c(S(=O)(=O)O)oc2c1C(=O)C(=O)c1c-2ccc2c1CCCC2(C)C | -0.627 | –

Row | SMILES | activation (PINK1 increase) [%] | Potency
43 | OCC(O)C(O)C(O)C(O)C=Nc1ccc(/C=C/c2ccnc3ccccc23)cc1 (configuration not stated) | 0.535 | –
44 | Cc1ccc(-c2ccnc(-n3ncc(C(=O)N(C)Cc4cccc5ncccc45)c3C3CC3)n2)o1 | 0.511 | –
45 | Cc1nn(Cc2ccc(F)cc2)c(C)c1NC(=O)c1cc(CC(C)C)on1 | 0.475 | –
46 | C=CCSc1nsc(NC(=O)Nc2cccc(C(C)=O)c2)n1 | – | 15.8 µM (active)
47 | CC(C)Cc1cc(C(=O)NCCc2ccccc2)no1 | 0.759 | –
48 | COc1ccc(CN2CCC3(CCC(CNC(=O)c4ccco4)O3)CC2)cc1OC (configuration not stated) | 1.17 | –
49 | O=Nc1c(O)cc(O)c2ccccc12 | 1.49 | –
50 | OCC1CCCN(c2nc3cc4c(cc3cc2CNCc2cccs2)OCO4)C1 (configuration not stated) | -0.93 | –
51 | O=C(NNS(=O)(=O)c1ccc(F)cc1)c1ccc([N+](=O)[O-])cc1Cl | 1.65 | –
52 | COc1ccc2[nH]cc(CCNc3ncnc4ccc(-c5ccc(C(=O)N(C)C)cc5)cc34)c2c1 | 1.44 | –
53 | FC(F)(F)c1cccc(-c2cn[nH]c2C2CCCN(Cc3cccn3-c3ccccn3)C2)c1 (configuration not stated) | 1.02 | –
54 | O=S(=O)(NCCCN1CCOCC1)c1ccc(F)c(Cl)c1 | 4.27 | –
55 | O=C(CSc1nc2ccccc2c(=O)n1CCCO)NC1CC1 | 0.89 | –
56 | CN(C)C(=O)[C@@H]1C[C@@H](Sc2nc3ccccc3[nH]2)CN1Cc1ccc(Cl)cc1 | -0.905 | –
57 | COc1ccc(F)c(CN2CCC3(CCC(CNC(=O)c4ccn(C)n4)O3)CC2)c1 (configuration not stated) | -0.704 | –
58 | C=CCN(CC=C)S(=O)(=O)c1ccc(C(=O)Nc2sc3c(c2C(N)=O)CCCCC3)cc1 | – | 10 µM (active)
59 | Cc1nc2cc(NC(=O)[C@@H]3C[C@@H](Sc4ccccn4)CN3Cc3ccccc3C)ccc2s1 | 0.376 | –
60 | COCC(C)NC(=O)c1ccc(-n2nc(C(F)(F)F)cc2-c2cccs2)cc1 (configuration not stated) | -2.38 | –
61 | CCCCN(C)c1nnc(NC(=O)Nc2ccc(Br)c(C)c2)s1 | 0.951 | –
62 | COc1ccccc1CNc1cc(-c2ccccc2CN(C)C)ncn1 | 0.0313 | –
